Shown are actives, neighbours in structure and some others; about 11% of the full set was active somewhere.
L3MBTL1 inh – L3MBTL1 (human) inhibition; AID 485360; hit rate 0.66% among 230,000; AlphaScreen L3MBTL1–H3K9me1 peptide binding; Potency, µM (top dose mostly 57.1 µM), for inactives: top-dose activity, negative = inhibition, most hits filed as inhibitors; Q9Y468; note: potency is the fitted concentration of half-maximal effect; % is set by controls: 0 for no effect and ±100 for the full control effect; nearly all actives have a fitted effect of over 60% in size
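L3MBTL1 (50 nM) pre-complexed 30 min with biotinylated H3(1-15)K9me1 peptide (75 nM), then compounds added for 30 min at room temperature; AlphaScreen streptavidin donor/nickel chelate acceptor beads (10 ug/mL final) read after 30 min dark incubation.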
BAZ2B block – blocks human BAZ2B; AID 504333; AlphaScreen BAZ2B-H3K14Ac peptide displacement; Potency, µM (doses to about 114 µM), for the others: at the top dose activity change, negative = inhibition, hits mostly inhibitors; Q9UIF8; hit rate 4.4% among 360,000; note: potency is the fitted concentration of half-maximal effect; % is set by controls: 0 for no effect and ±100 for the full control effect; nearly all actives have a fitted effect of over 60% in size
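In this displacement format the biotinylated H3(5-23) peptide acetylated at Lys14 serves as ligand at 50 nM, with BAZ2B at 50 nM in PBS pH 7.4 containing 0.01% Tween-20. Donor and acceptor beads are 10 ug/mL final.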
PI5P4Ka inh – inhibitors of human PI5P4K alpha. P48426. PI5P4Kalpha enzyme, ADP-Glo luminescence, 60 min; active compounds read low. max response, %. hit rate 1.2% among 330,000; active = max response of -50% or lower; inconclusive = between -30% and -50%; inactive = -30% or higher; note: value at the top dose of about 77 µM; % is set by controls: 0 for no effect and ±100 for the full control effect
Target sequence (P48426 whole entry, looked up): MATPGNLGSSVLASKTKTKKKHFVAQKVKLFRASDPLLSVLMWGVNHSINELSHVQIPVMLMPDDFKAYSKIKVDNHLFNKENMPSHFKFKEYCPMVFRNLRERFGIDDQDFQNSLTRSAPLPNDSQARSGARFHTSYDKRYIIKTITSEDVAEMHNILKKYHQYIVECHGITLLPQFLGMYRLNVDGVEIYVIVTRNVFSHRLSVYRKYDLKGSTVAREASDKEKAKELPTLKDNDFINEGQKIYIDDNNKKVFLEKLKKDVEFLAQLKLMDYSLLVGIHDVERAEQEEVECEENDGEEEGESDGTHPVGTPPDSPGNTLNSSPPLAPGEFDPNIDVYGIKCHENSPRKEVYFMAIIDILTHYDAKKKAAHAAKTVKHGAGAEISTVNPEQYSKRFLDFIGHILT
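Human PI5P4Kalpha with substrate in 0.038 M HEPES pH 7.4, 0.28 mM EGTA, 0.1% CHAPS, 5% DMSO; reaction started with 5 microM ATP (final), 60 min at room temperature. ADP formed read by ADP-Glo luminescence.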
JMJD2A Tudor – blocks the human JMJD2A Tudor domain. AID 504339. Potency, µM (titrated, usually from 114 µM), for inactives: top-dose activity change, negative = inhibition, most hits filed as inhibitors. AlphaScreen JMJD2A-Tudor / H3K4me3 peptide binding. O75164. hit rate 4.4% among 390,000; note: potency is the fitted concentration of half-maximal effect; % is set by controls: 0 for no effect and ±100 for the full control effect; nearly all actives have a fitted effect of over 50% in size
HP1b chromo inh – blocks HP1-beta chromodomain binding to methylated histone tails | AlphaScreen HP1-beta / biotin-H3K9me3 peptide binding | Potency, µM (series often up to 114 µM), inactives show at the top dose activity change, negative = inhibition, most hits filed as inhibitors | hit rate 0.56% among 390,000 | AID 540317; note: potency is the fitted concentration of half-maximal effect; nearly all actives have a fitted effect of over 70% in size
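AlphaScreen: HP1-beta (50 nM) preformed 30 min with biotin-H3(1-18)K9me3 peptide (50 nM) in PBS pH 7.4, 0.01% Tween-20. Compound added for 30 min at RT, then streptavidin donor/nickel chelate acceptor beads (10 ug/mL) for 30 min.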
G9a inh – blocks human histone lysine methyltransferase G9a; Q96KQ7; G9a H3K9 monomethylation, AlphaScreen, 2 h; Potency, µM (series often up to 102 µM), inactives show at the highest dose activity, negative = inhibition, usual class: inhibitors; hit rate 8.8% among 350,000; note: potency is the fitted concentration of half-maximal effect; % is set by controls: 0 for no effect and ±100 for the full control effect; nearly all actives have a fitted effect of over 75% in size
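Quantitative HTS format: methyltransferase activity on a biotin-tagged H3K9 peptide is measured by AlphaScreen, using a rabbit anti-monomethyl-H3K9 antibody with streptavidin donor and anti-IgG acceptor beads. Final levels are 20 nM enzyme, 500 nM peptide, 20 uM SAM; 2 h RT.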
Starred values were filed as active, the others as inactive; ? = inconclusive; . = no result shown; [ ] = remark or other dose. Unless noted, calls come from the whole dose curve; as a rule, active = well fitted inhibition curve with a large enough effect; inconclusive = small, poorly fitted or top-dose-only effect; inactive = no such curve, though single readings can be large or run the other way.

SMILES	L3MBTL1 inh	BAZ2B block	PI5P4Ka inh	JMJD2A Tudor	HP1b chromo inh	G9a inh
S=c1[nH]ccn1-c1ccccc1Cl	-1%	-13%	-5	22µM*	32%	16µM*
CCCC(CCC)C(=O)NC1CC(=O)N(c2ccc3c(c2)OCCO3)C1 (stereo unspecified)	.	-7%	.	-14%	12%	-2%[59 µM]
Cc1ccc(C(=O)c2oc3ccccc3c2NC(=O)c2cc(-c3ccccc3)on2)cc1F	.	1%	.	1%	43%	3%[59 µM]
CN1CCN(C2CC(=O)N(c3ccc4c(c3)OCCO4)C2=O)CC1 (stereo unspecified)	.	?	-5	?	45%	45µM*
O=C1c2ccccc2C(=O)c2c1cccc2N(CCO)CCO	-17%	50µM*	-3	?	?	45µM*
CCOC(=O)C1=C(CN2CCCCC2)NC(=O)NC1c1ccc(C)cc1 (stereo unspecified)	.	.	.	-17%	9%	?
COc1ccc(CNc2ccc3c(c2)ncn3-c2ccccc2OC)cc1	?	40µM*	.	28µM*	?	?
CCOP(=O)(OCC)C(NC(C)=O)C(=O)c1ccccc1 (stereo unspecified)	-2%	-11%	-2	-8%	32%	-28%
CC(C)C[C@H](NC(=O)[C@H](CCC(N)=O)NC(=O)[C@H](CCCCN)NC(=O)[C@H](CCC(N)=O)NC(=O)[C@@H](N)CCC(=O)O)C(=O)N[C@@H](CCC(N)=O)C(=O)O	.	.	.	.	.	16%[59 µM]
CC(C)n1c(=S)[nH]c2ccccc21	.	-22%	-15	79µM*	-19%	?
COc1ccc(S(=O)(=O)Nc2nnc(CC(C)(C)C)s2)cc1	-4%	-30%	4	5%	4%	35µM*
C/C=C(\C)C(=O)Nc1cccc(C2=NOC3(C2)C[C@@H](C(N)=O)N(C(=O)/C(C)=C/C)C3)c1 (stereo partly specified)	.	-13%	-3	-9%	47%	-41%[59 µM]
CCS(=O)(=O)c1ncc(Cl)c(C(=O)N2CCN(c3cccc(Cl)c3)CC2)n1	.	-11%	.	-31%	8%	13µM*
Cc1cc(C)n2nc(C(=O)Nc3nccs3)nc2n1	13%	4%	.	11µM*	27%	-9%
CCOc1ccc(C2C=C(c3cccc(OC)c3)Nc3nnnn32)cc1 (stereo unspecified)	.	-11%	.	-11%	6%	6%[59 µM]
Cc1cc(Br)ccc1NC(=O)C1CCN(S(=O)(=O)c2cccc3nsnc23)CC1	.	.	.	-13%	25%	-21%[59 µM]
C=CCO/N=C/C1C(=O)CC(C)(C)CC1=O	8%	?	-3	10µM*	1%	35µM*
CN1CCN(c2ncc3nc(-c4cccc(C#N)c4)c(=O)n(C)c3n2)CC1	.	.	.	.	.	-18%[0.501 µM]
CCc1c(C)sc(NC(=O)c2cc(-c3cc(OC)ccc3OC)on2)c1C#N	-1%	-23%	.	-17%	24%	-29%
CC(C)c1ccc(NC(=O)C2C3C=CC4(O3)C2C(=O)N(CCCN2CCCCC2)C4C(=O)NC2CCCCC2)cc1 (stereo unspecified)	.	3%	-8	-8%	-8%	-18%
CCOC(=O)c1[nH]c(C)c(C(=O)N(CC)CC)c1C	.	3%	-8	-27%	28%	79µM*
O=C(COC(=O)c1cc([N+](=O)[O-])ccc1N1CCOCC1)Nc1ccc(Cl)cc1	.	-37%	4	?	-16%	?
CCCCN1C(=O)Cc2c1nc(N)c1c(N)nc(N(CCC)CCC)c(C#N)c21	-9%	-34%	?	-26%	?	40µM*
CCOc1ccc(CSC(CC(=O)O)C(=O)O)cc1 (stereo unspecified)	0%	79µM*	5	-4%	47%	.
c1ccc(-c2nc(NCc3cccnc3)c3oc4ccccc4c3n2)cc1	7%	50µM*	14	?	48%	?
CC1=C(C#N)C(c2ccccc2)C2=C(N1)c1ccccc1C2=O (stereo unspecified)	-9%	32µM*	-8	22µM*	?	45µM*
Cn1cccc1/C=N/NC(=O)c1cccc(OC(F)(F)C(F)F)c1	-6%	?	-9	79µM*	?	?
O=C(CCc1c[nH]c2ccccc12)NCc1ccc2c(c1)OCO2	-8%	?	-4	-14%	15%	56µM*

Screening data (PubChem BioAssay)
